TrxR1 inh: rat TrxR1 inhibition; O89049; recombinant rTrxR1, NADPH fluorescence consumption, selenite substrate; Potency, µM (highest dose often 114 µM), inactives show at the highest dose activity change, negative = inhibition, usual class: inhibitors; 390,000 compounds, 1% hits; AID 588453; also: nearly all actives have a fitted effect of over 65% in size
Target sequence (O89049 whole entry, looked up): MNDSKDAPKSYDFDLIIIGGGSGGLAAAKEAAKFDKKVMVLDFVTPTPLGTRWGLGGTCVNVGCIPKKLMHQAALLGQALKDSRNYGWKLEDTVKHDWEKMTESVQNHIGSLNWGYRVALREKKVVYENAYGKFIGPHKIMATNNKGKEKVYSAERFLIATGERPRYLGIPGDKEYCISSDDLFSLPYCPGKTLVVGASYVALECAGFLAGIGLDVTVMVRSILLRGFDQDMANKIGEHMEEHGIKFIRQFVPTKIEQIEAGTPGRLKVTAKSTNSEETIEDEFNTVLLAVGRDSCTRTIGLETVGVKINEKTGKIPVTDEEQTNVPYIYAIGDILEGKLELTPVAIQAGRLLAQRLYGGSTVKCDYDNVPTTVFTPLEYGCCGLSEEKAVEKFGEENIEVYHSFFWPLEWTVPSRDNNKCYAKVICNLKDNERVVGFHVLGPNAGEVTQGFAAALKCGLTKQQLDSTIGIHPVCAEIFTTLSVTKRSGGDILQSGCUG
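Rat TrxR1 (90 nM in the dispensed reagent) was pre-reduced with 400 uM NADPH for 5 min at room temperature, then incubated with compound for 15 min. After 400 uM selenite was added, NADPH fluorescence (Ex 340/Em 450 nm) was followed for 8 min.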
VDR inhibitor: inhibitors of human vitamin D receptor; Potency, µM, inactives show max response, negative = inhibition, usual class: inhibitors; 400,000 compounds, 0.93% hits; P11473; VDR-SRC2-3 peptide fluorescence polarization, 2 h; AID 504847
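Reagent solutions, kept cold and dark, are dispensed first; compounds are then pinned in at 23 nl, plates briefly spun, and incubated 2 h at ambient temperature. Inhibition of VDR–SRC2-3 peptide binding is read by fluorescence polarization.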
GCN5L2 inh: blocks human GCN5L2 histone acetyltransferase; GCN5L2 HAT assay, ThioGlo1 CoA-SH fluorescence; Potency, µM (series often up to 58.9 µM), without a hit: top-dose activity change, negative = inhibition, most hits filed as inhibitors; 390,000 compounds, 0.21% hits
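qHTS, 1536-well. 20nM enzyme, pH 7.5 HEPES/EDTA/Tween-20 buffer; 15 min compound preinc., RT. Start: 75uM H3(1-25), 70uM AcCoA, 50uM ThioGlo1. Read Ex340/Em540 at t=0 (autofluorescence flag) and t=20 min.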
TrxR1 substrate: rat thioredoxin reductase 1 substrate activity; O89049; purified TrxR1 substrate turnover, NADPH consumption readout; Potency, µM (highest dose often 114 µM), without a hit: at the top dose activity change, negative = substrate turnover; 390,000 compounds, 0.01% hits; AID 588456; also: nearly all actives have a fitted effect of over 50% in size
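Rat TrxR1, dispensed at 90 nM, was prereduced with 400 uM NADPH (final) for 5 min at ~22 deg C, then incubated with compound 15 min before 400 uM selenite. A first-read NADPH fluorescence drop versus no-compound background flagged substrates.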
* = called active by the depositor; ? = inconclusive; · = no result given; ! = not active in a repeat; [ ] = dose if it differs, or a comment. The list is not random: actives were taken first. Their share in the collection is about 1.8%. Calls follow the shape of the dose curve; as a rule, active = well fitted curve in the direction sought with a large enough effect; inconclusive = small, poorly fitted or top-dose-only effect, or another doubt; inactive = no such curve, though single readings can be large; an effect the other way counts as inactive or inconclusive. % is scaled to controls: 0 for no effect and ±100 for the full control effect; potency is read from the fitted curve at half-maximal effect.

SMILES	TrxR1 inh	VDR inhibitor	GCN5L2 inh	TrxR1 substrate
Cc1ccccc1-c1nccc(Nc2ccc(F)cc2)n1	·	-12%	-15%	·
CC(C)CN(CCNC(=O)c1cc(-c2cccs2)nc2ccccc12)CC(C)C	7%	4%	-4%	63%
CC(C)n1c(N)c(C#N)c2ccc([N+](=O)[O-])cc2c1=O	-8%	-5%	-2%	-9%
Cc1cc(O)c2c(c1)C(=O)c1cccc(O)c1C2=O	·	14µM*	-8%	·
O=C(c1ccccc1)n1c(=O)c(F)cn(COCCBr)c1=O	45µM*	2%	-2%	9%
CCN(CC)/[N+]([O-])=N/Oc1ccc([N+](=O)[O-])cc1[N+](=O)[O-]	14µM*	·	·	-11%
O=C(NCc1ccccn1)c1ccc(CS(=O)(=O)Cc2ccc(Cl)cc2)o1	?	-1%	-4%	2%
CCN(CC)C(=O)CSc1nc2c(sc(=S)n2-c2ccccc2)c(=O)n1-c1ccc(OC)cc1OC	2%	25µM*	0%	-4%
Cc1ccc(NC(=O)N2CCC(N3CCN(Cc4ccccc4)C(=O)C3=O)CC2)cc1Cl	-16%[57.1 µM]	18%	-1%	-16%[57.1 µM]
CN(C)Cc1c(O)ccc2ccccc12	?	-26%	-3%	16%
CC(=O)Nc1ccc(S(=O)(=O)Nc2nc3ccccc3nc2Nc2ccc(C(=O)O)c(O)c2)cc1	79µM*	-13%	?	-23%
O=C(Cc1cccs1)NC1C(=O)N2C(C(=O)[O-])=C(C[n+]3ccccc3)CSC12 (configuration not stated)	·	25µM*	?	·
Cc1ccc(N2CSC3=C(C#N)C(c4cccs4)CC(=O)N3C2)cc1 (configuration not stated)	?	79µM*	?	-6%[57.1 µM]
O=C(N/N=C/c1ccc(N2CCOCC2)o1)c1cccc(C(F)(F)F)c1	7.1µM*	25µM*	-7%	-10%
Cc1ccccc1-c1cncnc1N(C)Cc1ccco1	·	40µM*	?	·
CC(CCc1ccccc1)NC(=O)COC(=O)c1ccc([N+](=O)[O-])cc1 (configuration not stated)	-16%	9%	-5%	-7%
C=CCN1C(=O)C(CC(=O)Nc2ccccc2)S/C1=N/c1nccs1 (configuration not stated)	36%	-9%	-6%	12%
CN(Cc1ccccc1)C(=O)CSc1nc2ccccc2n1Cc1ccccc1F	5%[57.1 µM]	1%	5%	-1%[57.1 µM]
Cc1nc2ccc(S(=O)(=O)NC(C(=O)N3CCN(c4ccc(Cl)cc4)CC3)C(C)C)cc2s1 (configuration not stated)	14%	13%	1%	2%
O=C(c1cccc(F)c1)N1CCC[C@@]2(CCN(c3ccccc3)C2)C1	·	45µM*	-19%	·
O=C1CNC(=O)/C1=C/c1ccc(O)cc1	20µM*	-8%	-25%	?
CCOC(=O)CC1=C(C(=O)OCC)C(c2cccs2)C(C#N)=C(N)O1 (configuration not stated)	-25%	-6%	·	-7%
Cc1oc(-c2ccc(Cl)cc2)nc1CN1CCCC(C(=O)NCCc2ccc(Cl)cc2)C1 (configuration not stated)	43%	-23%	-8%	1%
CC[C@H](C)[C@H](NC(=O)[C@H](Cc1ccc(O)cc1)NC(=O)[C@H](CCCNC(=N)N)NC(=O)[C@H](CCCNC(=N)N)NC(=O)[C@H](CC(C)C)NC(=O)[C@H](CC(=O)O)NC(=O)[C@H](C)NC(=O)[C@H](C)NC(=O)[C@H](Cc1ccc(O)cc1)NC(=O)[C@H](CCC(N)=O)NC(=O)[C@H](C)NC(=O)[C@H](CCSC)NC(=O)[C@H](CCC(N)=O)NC(=O)[C@H](CCC(=O)O)NC(=O)[C@@H]1CCCN1C(=O)[C@@H](NC(=O)[C@H](C)NC(=O)[C@H](CC(N)=O)NC(=O)[C@H](CC(=O)O)NC(=O)CNC(=O)[C@@H]1CCCN1C(=O)[C@H](Cc1ccc(O)cc1)NC(=O)[C@@H](NC(=O)[C@@H]1CCCN1C(=O)[C@H](CCC(=O)O)NC(=O)[C@H](CC(C)C)NC(=O)[C@@H]1CCCN1C(=O)[C@H](C)N)C(C)C)[C@@H](C)O)C(=O)N[C@@H](CC(N)=O)C(=O)N[C@@H](CCSC)C(=O)N[C@@H](CC(C)C)C(=O)N[C@H](C(=O)N[C@@H](CCCNC(=N)N)C(=O)N1CCC[C@H]1C(=O)N[C@@H](CCCNC(=N)N)C(=O)N[C@@H](Cc1ccc(O)cc1)C(N)=O)[C@@H](C)O	·	·	50%	·
CC(NC(=O)C1CCN(C(=O)c2ccc(-n3ccc4ccccc43)s2)CC1)c1ccccc1 (configuration not stated)	30%[57.1 µM]	8%	3%	12%[57.1 µM]
SMILES	TrxR1 inh	VDR inhibitor	GCN5L2 inh	TrxR1 substrate
O=C(NCCC1=CCCCC1)c1ccc2c(c1)N(Cc1ccc(F)cc1)C(=O)c1ccccc1S2(=O)=O	26%	0%	-12%	9%
O=C(CC(Nc1ccccc1Cl)C(=O)O)c1ccccc1 (configuration not stated)	4.5µM*	25µM*	14%	14%[57.1 µM]
CN(C)CC/C=C1\c2ccccc2COc2ccccc21	32µM*!	-7%	-4%	6%[57.1 µM]
COc1ccc(N2CSC3=C(C#N)C(c4cc(OC)c(OC)cc4OC)CC(=O)N3C2)c(OC)c1 (configuration not stated)	?	45µM*	-22%	5%[57.1 µM]
CCc1cc(C(=O)/C=C/c2cc3c(cc2C)OCCO3)c(O)cc1O	8%	·	·	-6%
Cn1cnc(S(=O)(=O)N2CCC(C(=O)Nc3ccc(OC(F)(F)F)cc3)CC2)c1	6%[57.1 µM]	13%	-5%	-4%[57.1 µM]
C[n+]1ccc(C(c2c[nH]c3ccccc23)c2cc[n+](C)c3ccccc23)c2ccccc21	-32%	·	·	0%
CC(N)(C(=O)O)c1ccc(S(=O)(=O)O)cc1 (configuration not stated)	·	9%	4%	·
Cc1cccc(N2C(S)=C(C#N)C(=O)NC23CCCCC3)c1	-13%	45µM*	-6%	5%
CCCCCCCCCCC(C)(C)C(=O)Nc1c(OC)cc(OC)cc1OC	?	1%	-29%	?
Cc1cc(C#Cc2c(-c3ccccc3)n(C)c3ccccc23)ccc1F	35µM*	-15%	-7%	14%
O=C(Oc1ccccc1)N1CCC[C@@]2(CCN(c3ccccc3)C2)C1	·	35µM*	-1%	·
COC(=O)CSc1nc2c(c(-c3ccco3)c1C#N)CCCC2	16µM*	-12%	?	2%
CC1(C)CC(=O)C2=C(C1)N(c1ccccc1)C(N)=C(C#N)C2c1cccnc1 (configuration not stated)	79µM*	-1%	1%	2%
c1ccc2c(c1)ccn2-n1ccc2ccccc21	35%[0.0914 µM]	·	·	22%[0.0914 µM]
CC(=O)c1ccc2noc(-c3ccc(C)cc3)c2c1	7.1µM*	?	-10%	8%
C=CCOC(=O)/C(=C\c1cccc2ccccc12)NC(=O)c1ccccc1	-19%	15%	-7%	-15%
COc1ccc(C#Cc2c(-c3ccccc3)n(C)c3ccccc23)cc1	?	11%	-14%	22%[57.1 µM]
O=C(/C=C/c1ccc(OCCCF)cc1)NCc1ccc(Cl)cc1	-7%	10%	3.5µM*	-5%
O=C(O)c1[nH]c2ccccc2c1C(c1ccccc1)c1c(C(=O)O)[nH]c2ccccc12	3%	?	-11%	1%
O=C(/C=C/c1ccc(OC(F)F)cc1)OCC(=O)N1CCN(C(=O)c2ccco2)CC1	3%	-16%	-9%	3%
c1coc(Cn2c(-c3ccco3)nc3ccccc32)c1	3.2µM*	9%	-4%	27%
O=C(Nc1ccccc1F)c1ccc2c(Cl)c3c(nc2c1)CCC3	0%	-14%	3%	-11%
CCOc1ccc(C(c2c(O)nc(SC)n(C)c2=O)c2c(O)nc(SC)n(C)c2=O)cc1	8.9µM*	40µM*	-13%	9%
CCOc1ccc(CN(C)C(=O)CCNC(=O)c2ccco2)cc1	5%	-13%	-4%	4%
SMILES	TrxR1 inh	VDR inhibitor	GCN5L2 inh	TrxR1 substrate
N=c1c(S(=O)(=O)c2ccccc2)cc2c(=O)n3ccccc3nc2n1Cc1ccco1	?	-22%	?	47%
COc1ccc(S(=O)(=O)Cc2ccc(C(=O)N3CCc4ccccc4C3)o2)cc1	50µM*	-9%	-9%	6%
CC(CC=O)CCCC(C)(C)O (configuration not stated)	·	-10%	-2%	·
N=C1SC(CC(=O)Nc2ccc([N+](=O)[O-])cc2)C(=O)N1c1ccccc1 (configuration not stated)	20%[11.4 µM]	17%	-1%	7%[11.4 µM]
CCCCNC1C(CC)C(CCC)C(C#N)(C#N)C1(C#N)C#N (configuration not stated)	-18%	45µM*	1%	-7%
CCc1ccc(C2CC(=O)N3CN(c4ccccc4)CSC3=C2C#N)cc1 (configuration not stated)	?	16µM*	?	1%[57.1 µM]

Screens (PubChem)
